Experimental data as given in PubChem BioAssay (NCI).
Compounds without any hit were thinned out: in the full panel of roughly 83,000, 20% have a hit.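 How to read the values: 0–100, growth inhibition (40 = 60% inhibited); 0, no net growth; -100 to 0, cell death (-40 = 40% of starting cells died; -100 = all dead).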 A number with no mark means an inactive call. Activity calls are given as the source filed them. The calls were made as follows: active = growth percent below 10; inactive = the rest.

Columns and labels:
Assay in all cases: NCI-60 one-dose screen, 48 h (100 = growth as untreated, 0 = no growth, -100 = all killed)
Conditions in all cases: 10 µM unless noted
T-47D breast = tested on: T-47D breast
BT-549 breast = tested on: BT-549 breast
MDA-MB-435 melanoma = tested on: MDA-MB-435 melanoma
SW-620 colon = tested on: SW-620 colon
MCF7 breast = tested on: MCF7 breast
HCT-116 colon = tested on: HCT-116 colon
HCC-2998 colon = tested on: HCC-2998 colon
KM12 colon = tested on: KM12 colon

Row | Compound | growth (T-47D breast) | growth (BT-549 breast) | growth (MDA-MB-435 melanoma) | growth (SW-620 colon) | growth (MCF7 breast) | growth (HCT-116 colon) | growth (HCC-2998 colon) | growth (KM12 colon)
1 | Cn1ccnc1C(=O)C(=O)Nc1ccc(CC(=O)Nc2ccccc2)cc1 | 112% | 103% | 101% | 102% | 92.1% | 114% | 106% | 105%
2 | CC1=Nc2cnc(Nc3ccc(OCCN4CCCC4)cc3)nc2Nc2ccccc21 | 61.1% | 88.2% | 72.2% | 68.4% | 75% | 73.6% | 72.2% | 15.2%
3 | C=C(C)[C@@H]1CC[C@]2(C(=O)OC)CC[C@]3(C)[C@H](CC[C@@H]4[C@@]5(C)C/C(=C/NC(N)=S)C(=O)C(C)(C)[C@@H]5CC[C@]43C)[C@@H]12 | 60.9% | 126% | 93.7% | 87.3% | 80.7% | 74.4% | 99.4% | 82.6%
4 | O=C(O)c1ccc(-n2cc(/C=N/Nc3ccc(F)cc3)c(-c3cc4ccccc4oc3=O)n2)cc1 | 63.7% | 80% | 77.5% | 64.5% | 66.1% | 56.5% | 88.3% | 77.7%
5 | COc1ccc(-c2nc3c(c(-c4ccccc4)nn3-c3ccccc3)c(-c3ccc(N4CCOCC4)cc3)c2C#N)cc1 | 94.3% | 95.3% | 99.2% | 90.4% | 84.6% | 96% | 108% | 104%
6 | COC1=CC(c2ccc[nH]2)=N/C1=C\c1[nH]c(C)c(C(=O)OCc2ccccc2)c1C | -73.4% (active) | -13.8% (active) | -69.7% (active) | -25.5% (active) | -76.3% (active) | -75.4% (active) | -54.5% (active) | -71.3% (active)
7 | CCN(CC)CCOc1ccc(C(=C(C)c2ccc(Cl)cc2)c2ccc(OCCN(CC)CC)cc2)cc1 | -66.4% (active) | -50.6% (active) | -95.1% (active) | -75.6% (active) | -76.5% (active) | -94.1% (active) | -91.2% (active) | -79% (active)
8 | CC12CCC3c4ccccc4CCC3(CO1)C2 (configuration not stated) | 101% | 121% | 107% | 106% | 97.1% | 117% | 94.2% | 110%
9 | COC(=O)[C@H]1CCCN1C[C@@H](O)CN1C(=O)/C(=C\c2cc(OC)c(OC)c(OC)c2)c2ccccc21 | 86.7% | 111% | 96.5% | 95.7% | 70.5% | 92.8% | 102% | 98.9%
10 | CCOc1ccc(NC(=O)CSc2oc(-c3ccccc3)nc2S(=O)(=O)c2ccc(F)cc2)cc1 | 63.1% | 96.5% | 88.9% | 89.6% | 71.4% | 21.9% | 85.3% | 84.9%
11 | COc1cc(-n2cc(-c3cc(O)c(C/C=C(\C)CCC=C(C)C)c(O)c3)nn2)cc2c1O[C@]1(C)CC[C@@H](O)C(C)(C)[C@H]1C2 | 5.7% (active) | 29% | 16.6% | 11.7% | 7.25% (active) | 8.36% (active) | 10.2% | 15.9%
12 | CCOC(=O)c1c(C)c2c(n1C)CSc1cc(C(=O)c3ccccc3)c(=O)[nH]c1-2 | 72.3% [100 µM] | 93.7% [100 µM] | 84.6% [100 µM] | 93.8% [100 µM] | 90.6% [100 µM] | 85.8% [100 µM] | 106% [100 µM] | 97.4% [100 µM]
13 | COc1cc2c(c(OC)c1OC)C(=O)CC(c1cccc(NC(=O)c3ccc(Br)cc3)c1)O2 (configuration not stated) | 10% | 15.7% | -18.3% (active) | 25.4% | 23.4% | 23.4% | 72.7% | 31.6%
14 | O=C(/C=C/c1ccccc1)c1cccc(OCCCOc2cccc(C(=O)/C=C/c3ccccc3)c2)c1 | 72.1% | 92% | 101% | 54.2% | 11.3% | -81.3% (active) | 42.2% | 25.7%
15 | C=CCn1c(SCC(=O)NCc2cc(C)c(O)c(C)c2)nc2ccc(Cl)cc2c1=O | 103% | 113% | 107% | 102% | 91.3% | 102% | 110% | 104%
16 | COc1cc(-c2nc3cc(Cl)c(Cl)cc3[nH]2)ccc1OCC(=O)N=Nc1c(O)[nH]c2ccc([N+](=O)[O-])cc12 | 66.6% | 98.8% | 81.9% | 82.7% | 74% | 42.6% | 71.8% | 103%
17 | CCN(CC)CCNC(=O)c1cn2ncnc(Oc3ccc(NC(=O)Nc4ccc(Cl)c(C(F)(F)F)c4)c(F)c3)c2c1C | 64.5% | 30.3% | -78.8% (active) | -62.1% (active) | -65% (active) | -79.3% (active) | -88.9% (active) | -30.5% (active)
18 | COc1ccc(-c2csc(N(C(=O)N3CCN(c4cc5c(cc4F)c(=O)c(C(=O)O)cn5C4CC4)CC3)c3ccccc3)n2)cc1 | 17.1% | -4.67% (active) | 16.9% | 17.4% | 8.74% (active) | 6.33% (active) | 24.1% | 5.96% (active)
19 | O=C(Nc1ccc(-c2nc(N3CCOCC3)c3cccn3n2)cc1)Nc1cccnc1 | -24.8% (active) | -10.2% (active) | 3.87% (active) | 8.71% (active) | 4.54% (active) | 4.12% (active) | 12.9% | 9.01% (active)
20 | COc1ccc(C(=O)C2C(c3ccc(OC)cc3)CN(C)C23C(=O)Nc2ccccc23)cc1 (configuration not stated) | 85.8% | 105% | 97.6% | 95.2% | 98.8% | 84.4% | 88.4% | 93.9%
21 | COc1ccc(-c2nn(-c3ccccc3)cc2/C=C2/SC(=S)N(C)C2=O)cc1 | 35.1% | 102% | 84.9% | 66.8% | 75.3% | 31% | 98.9% | 98.4%
22 | CC1Cc2c(Cl)ncnc2N(C)c2ccc(F)cc21 (configuration not stated) | 92.5% | 108% | 102% | 106% | 97.9% | 87.5% | 103% | 99.9%
23 | COc1cc(OC)cc(C2=C3CC[C@@H]4[C@H](CC[C@]5(C)C(=O)CC[C@@H]45)C3=CC3C(O)c4cccnc4N4C(=O)COC234)c1 (some centres not stated) | 107% | 94.7% | 104% | 103% | 103% | 97% | 96.6% | 102%
24 | CC(=O)N1N=C(c2ccc(Nc3nc(Nc4ccc(Cl)cc4)nc(Nc4ccc(Cl)cc4)n3)cc2)CC1c1ccco1 (configuration not stated) | 67.6% | 104% | 84.5% | 114% | 83% | 91.3% | 128% | 92.7%
25 | Cc1nc2sc(C(=O)Nc3ccccc3)c(N)c2cc1C(=O)c1ccccc1 | 46.3% | 68.4% | -33.7% (active) | 27.8% | 11.5% | 29.7% | 18.2% | 33.7%
26 | COCCn1c(-c2csc(-c3cn(C)c4ccc(OC)cc34)n2)cc2cccnc21 | 8.7% (active) | 43.6% | 74.5% | 15.1% | 47.5% | 57.2% | -3.8% (active) | 21.5%
27 | CN[C@]12CC3(C=CC(=O)C=C3)O[C@@]1(Cc1ccc(OC)cc1)N(C)C(=O)N2 | 16.6% | 41.5% | 1.71% (active) | 11.1% | 23.3% | -35.2% (active) | 32.7% | 9.7% (active)
28 | c1ccc(CNc2c3ccccc3nc3ccccc23)cc1 | 37.7% | 72.8% | 42.8% | 24.5% | 12% | 8.4% (active) | 38.2% | 30.5%
29 | Cc1c(-c2nc3ccc(F)cc3c(=O)[nH]2)c2ccccc2n1C | 36.1% | 43.8% | -38.8% (active) | 16.1% | 19.1% | 25.1% | 53% | 22%
